Here are results for 40 compounds from PubChem BioAssay (Tox21).

Several values for one entry are separate records, joined by “and”; a condition that tells them apart may be missing. Identical values can stand only once. Inconclusive results are not listed. Entries that show only a call come without a potency. Activity calls are given as the source filed them. Calls come from the whole dose curve; as a rule, active = well fitted cell-killing curve with a large enough effect in the repeat runs; inconclusive = weak or mixed curves, or effect the other way; inactive = flat fitted curve, though single readings scatter.
Potency is the fitted concentration of half-maximal effect.

This test is described as follows: qHTS assay to identify small molecule antagonists of the constitutive androstane receptor (CAR) signaling pathway - cell viability counter screen (AID 1224837). Note: nearly all actives have a fitted effect of over 45% in size. The settings on record: HepG2-CYP2B6-hCAR viability, CellTiter-Fluor, 23 h, co-treated with 50 nM CITCO; series mostly up to 92.4 µM. From the text: National Center for Advancing Translational Sciences [NCATS]
NIH Chemical Genomics Center [NCGC]
U.S. Environmental Protection Agency [EPA]
National Institutes of Environmental Health Sciences [NIEHS]
National Toxicology Program [NTP]
U.S. Food and Drug Administration [FDA]
The constitutive androstane receptor (CAR) is a nuclear receptor which regulates multiple drug metabolizing enzymes (DMEs) and transporters. Activating CAR will generally increase the transcription and subsequent translation of CYP2B6 and CYP3A4. These two DMEs represent about 50% of the drug metabolizing potential in the body. When CAR is deactivated, the metabolizing potential in the body will decrease, subsequently increasing the toxicity in the body or lowering the therapeutic potential of a pro-drug. Recently, there have also been studies performed indicating CARs role in energy metabolism and cancer therapy. Therefore, inhibiting CARs activity could have a potential effect on diabetes and cancer. Identifying environmental toxins and compounds which modulate CAR, through the use of the Tox21 10K compound collection, will be an important step in determining the toxicity and potential therapeutic effects these factors will have on the human body. To differentiate true CAR antagonists from cytotoxic substances, the assay is multiplexed with a cell viability assay.
Tox21 Assay Protocol Summary:
A double-stable (hCAR and CYP2B6-2.2kb) transfected cell line, derived from human hepatoma (HepG2) cells, was utilized for the duration of the quantitative high-throughput screens. The HepG2-CYP2B6-hCAR cells were dispensed at 2500 cells/4 uL/well in 1536-well white solid bottom plates using a Multidrop Combi. After the assay plates were incubated at 37 C/5% CO2 for 4 hrs, 23 nL of compounds at 15 concentrations (from 5-48 columns) or positive control (from 1 to 4 columns) were transferred to the assay plates using a Pintool station. One uL of CITCO (final concentration = 50 nM) was added, using a Flying Reagent Dispenser, inside each well. After a 23 hr incubation period at 37 C/5% CO2, 1 uL of CellTiter-Fluor reagent was added into each well of the assay plates using a Flying Reagent Dispenser. The fluorescence intensity in the plates was then measured using a ViewLux plate reader.
On to `CCCCCCCCCBr`, for which the Potency result is “inactive”.
Consider `Nc1ccccc1C(=O)OC/C=C/c1ccccc1`, for which the Potency entry is “inactive”.
Consider `N#CCCSCCC#N`, for which the Potency entry was “inactive”.
On to `CN(C)CCc1c[nH]c2ccc(O)cc12`, for which the Potency result was “inactive”.
Then `ClC1=C(Cl)[C@]2(Cl)[C@H]3[C@H]([C@H]4C=C[C@H]3C4)[C@@]1(Cl)C2(Cl)Cl`, with “inactive”; and `CC(O)C#N` (stereo not given), with “inactive”.
Then `OC(c1ccc(Cl)cc1)(c1ccc(Cl)cc1)C(Cl)(Cl)Cl`, with “inactive”.
Then `CC(=O)Nc1ccc2c(c1)Cc1ccccc1-2`, with “inactive”; and `CCCN(CC)CC1COC2(CCC(C(C)(C)C)CC2)O1` (stereo not given), with “inactive”; and `ClC1=C(Cl)C2(Cl)C3C(Cl)C=CC3C1(Cl)C2(Cl)Cl` (stereo not given), with “inactive”.
Turning to `BrC(Br)Br`, the Potency result was “inactive”.
Regarding `O=C(CCCN1CCC2(CC1)C(=O)NCN2c1ccccc1)c1ccc(F)cc1`, the Potency was 3.35 µM (active).
Then `CC(C)CCCCCCCOP(=O)(Oc1ccccc1)Oc1ccccc1`, with “inactive”; and `CN(C)S(=O)(=O)N(SC(F)(Cl)Cl)c1ccccc1`, with 27.3 µM (active); and `Cc1cc(Cl)ccc1O[C@H](C)C(=O)O`, with “inactive”.
Consider `COP(=S)(OC)Oc1cc(Cl)c(Br)cc1Cl`, for which the Potency result is “inactive”.
Then `O=C/C(Cl)=C(/Cl)C(=O)O`, with “inactive”; and `CC(=O)C(Cl)(Cl)Cl`, with 20.9 µM (active).
Then `CC(C)CC(C)N` (stereo not given), with “inactive”; and `N#CSCSC#N`, with 27.9 µM (active) and 27 µM (active); and `Cc1cc(C)cc(OP(=O)(Oc2cc(C)cc(C)c2)Oc2cc(C)cc(C)c2)c1`, with “inactive”.
Take `Clc1ccc(-c2ccccc2)cc1`: the Potency entry was “inactive”.
Then `CC(=[OH+])/C=C(/C)[O-].CC(=[OH+])/C=C(\C)[O-].CC(=[OH+])/C=C(\C)[O-].[Al]`, with “inactive”; and `Clc1ccc(COC(Cn2ccnc2)c2ccc(Cl)cc2Cl)cc1` (stereo not given), with 40.4 µM (active) and 43.1 µM (active) and 26.6 µM (active); and `Oc1c(Cl)c(Cl)cc(Cl)c1Cl`, with “inactive”.
Then `CCCCCCCCCC[N+](C)(C)CCCCCCCCCC`, with 24.3 µM (active).
Consider `O=CC(Br)(Br)Br`, for which the Potency was 27.2 µM (active).
With `Fc1ccc(Oc2ccnc3cc(Cl)cc(Cl)c23)cc1` the entry was “inactive”.
On to `CCCCOP(=O)(CCCC)OCCCC`, for which the Potency entry was “inactive”.
Then `O=[N+]([O-])c1cc(Cl)ccc1Cl`, with “inactive”; and `Cc1cc(N=Nc2ccccc2C)ccc1N`, with 3.06 µM (active); and `O=C(O)c1cc[c]([Hg][Cl])cc1`, with 54.5 µM (active).
As for `CCN`, the Potency entry is “inactive”.
Take `O=C(Cl)c1ccc(Cl)cc1`: the Potency entry was “inactive”.
With `COC(=O)N(C(=O)N1CO[C@@]2(C(=O)OC)Cc3cc(Cl)ccc3C2=N1)c1ccc(OC(F)(F)F)cc1` the entry was “inactive”; with `CC(C)[C@H](C(=O)OC(C#N)c1cccc(Oc2ccccc2)c1)c1ccc(OC(F)F)cc1` (stereo not given in full), “inactive”.
For the compound `c1ccc2c(c1)[nH]c1cnccc12`, the Potency entry was “inactive”.
Regarding `C[As+](C)(C)CC(=O)[O-]`, the Potency entry is “inactive”.
In the case of `O=c1ssc(Cl)c1Cl`, the Potency is 54.5 µM (active).
`ClCCN1CCOCC1`: the Potency result was “inactive”.
